# Active and inactive are the calls of the source.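 How the source made its calls: active means high combined rank on largest and smallest cell-count-weighted shift across three tests, rank score above 45, floors 50 and 25 (some results past the limit were not filed as active); inactive means the rest.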
# Test: activators of LNCaP cell differentiation, retest, confirmation, side scatter shift, flow cytometry (AID 1069);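 further: LNCaP human prostate cancer cells in low-serum medium with charcoal-stripped FBS; percent of cells with raised granularity gated so DMSO controls show 10%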
# Conditions: 4 d, stronger effect = higher value
SMILES,side scatter shift (at 100 µM),"side scatter shift (side scatter shift, at 10 µM)"
COc1ccc(C(CC(=O)O)NC(=O)Cc2ccccc2)cc1 (stereo unspecified),2.7% (inactive),3.1%
COc1ccc(-n2nnnc2SCC(=O)c2ccc(O)c(O)c2)cc1,0% (inactive),2.75%
O=C(CCNC(=O)Cn1ccc2ccccc2c1=O)NCCCN1CCN(c2ccccc2F)CC1,35.7% (inactive),6.15%
Cc1ccc(CNc2nc3ccccc3n3nnnc23)cc1,33.1% (inactive),7%
Cc1ccc(-c2noc(CCC(=O)NCCCN3CCN(c4cccc(Cl)c4)CC3)n2)cc1,31.8% (inactive),11.5%
COC(=O)c1cc2oc3ccccc3c2n1CC(=O)Nc1ccccc1OC,18.9% (inactive),8.8%
CCn1c(=O)cc(SCC(=O)NCCCN2CCN(c3ccccc3F)CC2)c2ccccc21,0% (active),33.5%
Cc1oc(-c2ccccc2F)nc1CN1CCC(C(=O)NC2CC2)CC1,13.5% (inactive),2.4%
c1ccc(N2CCN(c3nnc(Cc4cccnc4)c4ccccc34)CC2)nc1,17.5% (inactive),8%
Cn1nc(-c2ccc(Cl)cc2)c2cc(C(=O)NCCCN3CCCC3)sc21,31.6% (active),66.5%
Cc1cc(C)nc(N2CCC(C(=O)Nc3ccc(Oc4ccccc4)cc3)CC2)n1,44.1% (inactive),3.05%
Cn1c(=O)cc(OCC(=O)NCCCN2CCN(c3cccc(Cl)c3)CC2)c2ccccc21,20% (inactive),8.2%
Cc1nn(Cc2ccc(F)cc2)c(C)c1NC(=O)c1cc(-c2ccc3c(c2)OCO3)on1,4.8% (inactive),1.1%
